The panel holds about 79,000 compounds, 15% with a hit somewhere; the sample as a whole holds those more often. Unmarked numbers belong to inactive results. The source made the active and inactive calls. Cut-off read from the data, not from the text of the source: active = growth inhibition above about 70%; inactive = the rest.
Tests used:
[1] = NCI Yeast Anticancer Drug Screen. Data for the rad50 strain (AID 155);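 note: 0% = growth of vehicle-only cultures of the same strain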; conditions: S. cerevisiae rad50 strain growth inhibition, hits give high values
In short: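 Yeast carrying a defined DNA repair defect were exposed to test compounds, and growth was compared with vehicle-treated controls to give percent inhibition.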

[2] = NCI Yeast Anticancer Drug Screen. Data for the mec2-1 strain (AID 157); conditions: S. cerevisiae mec2-1 strain, hits give high values
In short: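 mec2-1 yeast strain, carrying an alteration in DNA damage repair or cell cycle control, was exposed to compounds; growth inhibition was measured relative to vehicle-treated controls.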

[3] = NCI Yeast Anticancer Drug Screen. Data for the sgs1 mgt1 strain (AID 161);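 note: 0% = growth of cultures given vehicle only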; conditions: S. cerevisiae sgs1 mgt1 strain, hits give high values
In short: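 Compounds are added to genetically altered yeast, and growth is compared with cultures given vehicle alone to give percent inhibition.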

[4] = NCI Yeast Anticancer Drug Screen. Data for the cln2 rad14 strain (AID 165);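 note: 0% = growth equal to vehicle treated cultures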; conditions: S. cerevisiae cln2 rad14 strain, hits give high values
In short: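 Yeast carrying cln2 and rad14 alterations (cell cycle control and DNA damage repair) were exposed to compounds. Growth inhibition was measured against vehicle-treated controls.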

[5] = NCI Yeast Anticancer Drug Screen. Data for the bub3 strain (AID 167); conditions: S. cerevisiae bub3 mutant strain, hits give high values
In short: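 Compounds were applied to a genetically altered yeast strain carrying a cell-cycle control defect. Growth inhibition was scored against vehicle-treated controls.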

[6] = NCI Yeast Anticancer Drug Screen. Data for the mlh1 rad18 strain (AID 175); conditions: S. cerevisiae mlh1 rad18 strain growth inhibition, hits give high values
In short: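 Growth inhibition of the yeast strain was measured after compound exposure and expressed relative to vehicle-treated controls. The strain carries defined defects in DNA damage repair.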

[7] = at 5.0 µM (retest, dose inferred, filed as 0.5)
[8] = at 50.0 µM (retest, dose inferred, filed as 5.0)

SMILES | growth inhibition [1, 7] | growth inhibition [1, 8] | growth inhibition ([1]; at 50.0 µM) | growth inhibition [2, 7] | growth inhibition [2, 8] | growth inhibition ([2]; at 50.0 µM) | growth inhibition [3, 7] | growth inhibition [3, 8] | growth inhibition ([3]; at 50.0 µM) | growth inhibition [4, 7] | growth inhibition [4, 8] | growth inhibition ([4]; at 50.0 µM) | growth inhibition [5, 7] | growth inhibition [5, 8] | growth inhibition ([5]; at 50.0 µM) | growth inhibition [6, 7] | growth inhibition [6, 8] | growth inhibition ([6]; at 50.0 µM)
Cc1cc2nc(CS)[nH]c2cc1C | -13% | 41% | 66.3% | 4% | 44% | 51.9% | 15% | 70% (active) | 70.8% (active) | 31% | 51% | 43.2% | 26% | 85% (active) | 55.9% | -13% | 61% | 44.2%
Nc1ccc(Sc2c3ccccc3nc3ccccc23)cc1 | 19% | 59% | 80.8% (active) | 16% | 34% | 63.3% | 22% | 98% (active) | 87.2% (active) | 19% | 96% (active) | 71.8% (active) | 24% | 98% (active) | 85% (active) | 18% | 48% | 60.1%
CC(=O)OCc1ccc(O)c2ncccc12 | -127% | 74% (active) | 95.7% (active) | -49% | 83% (active) | 94% (active) | -51% | 45% | 54.2% | -44% | 75% (active) | 41% | -56% | 74% (active) | 67.1% | -103% | 54% | 55%
C=Cc1ccc(B2NCCO2)cc1 | -2% | 99% (active) | 99.7% (active) | 7% | 97% (active) | 99.5% (active) | -8% | 99% (active) | 99.6% (active) | 0% | 74% (active) | 92.5% (active) | 8% | 59% | 99.5% (active) | 10% | 99% (active) | 99.2% (active)
CSC(SC)(C(=O)O)c1cc(-c2c(Cl)cccc2Cl)no1 | 3% | 27% | 39% | 2% | 42% | 44% | 7% | 48% | 95.5% (active) | -1% | -5% | 17.1% | 13% | 73% (active) | 51.6% | 0% | 36% | 84.4% (active)

Reference: PubChem BioAssay (NCI)
